An excerpt weighted towards active compounds, which were near 7.5% of everything screened.
FLuc modulator: inhibits or activates purified firefly luciferase, miR-21 counter-screen. P08659. purified FLuc, Km substrates, luminescence inhibition. Potency, µM (top dose mostly 57.5 µM), usual class: inhibitors. 6.9% of 360,000 active. AID 588342; note: nearly all actives have a fitted effect of over 55% in size
Target sequence (P08659 whole entry, looked up): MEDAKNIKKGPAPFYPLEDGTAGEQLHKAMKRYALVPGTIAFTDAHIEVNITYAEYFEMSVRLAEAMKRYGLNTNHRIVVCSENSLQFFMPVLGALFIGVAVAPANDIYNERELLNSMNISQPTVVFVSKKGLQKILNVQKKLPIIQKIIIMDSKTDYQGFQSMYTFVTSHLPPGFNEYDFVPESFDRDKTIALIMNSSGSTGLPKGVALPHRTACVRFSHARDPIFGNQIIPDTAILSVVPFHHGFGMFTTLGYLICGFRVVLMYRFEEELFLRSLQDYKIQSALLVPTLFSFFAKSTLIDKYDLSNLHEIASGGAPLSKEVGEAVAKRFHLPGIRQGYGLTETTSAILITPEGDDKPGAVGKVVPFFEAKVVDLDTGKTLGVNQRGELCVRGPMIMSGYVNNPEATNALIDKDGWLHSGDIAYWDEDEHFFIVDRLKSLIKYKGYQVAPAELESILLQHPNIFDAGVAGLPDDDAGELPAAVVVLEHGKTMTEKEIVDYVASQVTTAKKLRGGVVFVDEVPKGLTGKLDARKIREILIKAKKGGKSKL
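Purified P. pyralis luciferase, 10 nM final, with Km-level 10 uM D-luciferin and 10 uM ATP in 50 mM Tris acetate pH 7.5, 10 mM Mg acetate, 0.01% Tween-20, 0.05% BSA; 6-point qHTS titration about 60 µM downward; luminescence read.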
Rab9 prom act: activates the Rab9 promoter; Huh7 Rab9 promoter-luciferase reporter, luminescence, 24 h; Potency, µM (top dose mostly 9.22 µM), usual class: activators; AID 485297; 2.8% of 320,000 active; note: nearly all actives have a fitted effect of over 60% in size
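Using Huh7 cells stably transfected with Rab9 promoter–luciferase, compounds were incubated 24 h at 37 °C, 5% CO2; luciferase luminescence was read 10 min after reagent addition.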
ELG1 genotoxic: genotoxicity induction in ELG1-luciferase HEK293T cells | HEK293T ELG1-luciferase reporter, luminescence, 16 h | Potency, µM (series often up to 46 µM), most hits filed as activators | 1.3% of 330,000 active | AID 504466; note: nearly all actives have a fitted effect of over 60% in size
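Quantitative HTS format in 1536-well plates. HEK293T ELG1-luciferase reporter cells receive test compound and are incubated 16 hr at 37 °C, 5% CO2; ONE-Glo added, 30 min room temperature, then luminescence read.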
NPC1 prom act: activators of NPC1 promoter. Huh7 NPC1 promoter luciferase reporter, 24 h. Potency, µM (highest dose often 9.22 µM), actives largely listed as activators. 2.4% of 320,000 active; note: nearly all actives have a fitted effect of over 60% in size
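Stably transfected Huh7 (NPC1 promoter→luciferase), 1500 cells/well in Opti-MEM + 10% FBS, 2 h settle, then compound 24 h at 37 °C. Luminescence after 10 min with Amplite reagent.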
SMN2 splice enh: increases expression of the SMN2 splice variant. Potency, µM (titrated, usually from 46.1 µM), usual class: activators. HEK293 SMN2-luciferase splicing reporter, luminescence, 30-36 h. AID 1458. 2.8% of 210,000 active; note: nearly all actives have a fitted effect of over 55% in size
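HEK293 cells carry an SMN2 […]–luciferase reporter in which exon 7 inclusion puts luciferase in frame. Cells were plated 10-12 h before compound addition, then incubated 30-36 h at 37C. ONE-Glo luminescence was read; sodium butyrate at 4.5 mM final served as control.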
Of the large screens only hits and unclear results are named; the others gave an inactive call. Calls come from the whole dose curve; as a rule, active = well fitted curve in the direction sought with a large enough effect; inconclusive = small, poorly fitted or top-dose-only effect, or another doubt; inactive = no such curve, though single readings can be large; an effect the other way counts as inactive or inconclusive.

C/C(=C\C(=O)c1ccc(F)cc1)NCc1ccc2c(c1)OCO2	none
COc1cccc(-c2cc(C(=O)NCc3ccccc3)[nH]n2)c1	FLuc modulator 21µM (no result: Rab9 prom act, ELG1 genotoxic, NPC1 prom act, SMN2 splice enh)
COC(=O)CC1C(=O)NCCN1C(=O)CSc1nnc(Nc2ccc(OC)cc2)s1 (configuration not stated)	FLuc modulator 21.3µM (no result: SMN2 splice enh)
Cc1nn2c(-c3ccc(Cl)cc3)ccnc2c1-c1ccccc1	FLuc modulator 8.49µM, NPC1 prom act inconclusive
COc1ccc(OC)c(S(=O)(=O)Nc2cccc(-c3ccc(N4CCCCC4)nn3)c2)c1	FLuc modulator 6.01µM (no result: Rab9 prom act, ELG1 genotoxic, NPC1 prom act, SMN2 splice enh)
Cn1c(=O)n(C)c2cc(/C=C3/SC(=O)N(CC(=O)N4CCOCC4)C3=O)ccc21	ELG1 genotoxic inconclusive
N/C(Cc1cccs1)=N\OC(=O)COc1ccc(Br)cc1Cl	FLuc modulator 11µM, ELG1 genotoxic inconclusive, NPC1 prom act inconclusive
O=C(Nc1ccccc1)C1=C[C@@H](C2CCCCC2)C[C@@H](OCCCCO)O1	FLuc modulator 12µM, Rab9 prom act inconclusive, ELG1 genotoxic inconclusive (no result: SMN2 splice enh)
COc1ccc(-c2csc(NC(=O)COC(=O)C3=COCCO3)n2)cc1	Rab9 prom act 3.98µM, NPC1 prom act 3.55µM, SMN2 splice enh 14.1µM
CCN(CCn1cccn1)C(=O)CCc1nnc(C2(c3ccc(Cl)cc3)CCC2)o1	FLuc modulator 17µM, Rab9 prom act inconclusive (no result: SMN2 splice enh)
Cc1cc(C(=O)CSc2nnnn2-c2ccccc2)c(C)n1CC1CCCO1 (configuration not stated)	FLuc modulator 2.7µM, Rab9 prom act 1.6µM, ELG1 genotoxic inconclusive, NPC1 prom act 2.5µM, SMN2 splice enh 13µM
CC(/C=C/c1ccc2c(c1)OCO2)=N/NC(=O)C1COc2ccccc2O1 (configuration not stated)	none
CCn1cnc2cc(NCc3ccc(Cl)cc3)ccc21	FLuc modulator 10.7µM, Rab9 prom act 2.51µM, ELG1 genotoxic inconclusive, NPC1 prom act 2.82µM (no result: SMN2 splice enh)
CCSc1nnc(NC(=O)c2csc3c2CCC(C)C3)s1 (configuration not stated)	none
COc1ccc(CC(=O)OCC(=O)NNC(=O)c2ccccc2)cc1	none (no result: FLuc modulator, Rab9 prom act, NPC1 prom act, SMN2 splice enh)
CN(C)c1cccc(C(=O)Nc2ccc(-c3nc4ccccc4s3)cc2)c1	FLuc modulator 5.4µM (no result: Rab9 prom act, ELG1 genotoxic, NPC1 prom act, SMN2 splice enh)
COc1ccc(-n2nc(C(=O)NCC(=O)NC3CCCCCC3)c3ccccc3c2=O)c(OC)c1	FLuc modulator inconclusive (no result: SMN2 splice enh)
Cc1cc(C(=O)Nc2ccc(C(=O)O)cc2)c(C)o1	FLuc modulator inconclusive (no result: SMN2 splice enh)
CCc1sc(C(=O)Nc2nc(-c3ccccn3)cs2)cc1C	none (no result: FLuc modulator, Rab9 prom act, NPC1 prom act, SMN2 splice enh)
COc1cccc(C2CC(=O)Nc3c2c(=O)n(C)c2nc4ccccc4n32)c1 (configuration not stated)	FLuc modulator inconclusive (no result: Rab9 prom act, ELG1 genotoxic, NPC1 prom act)
CN(C)c1ccc(N=Cc2nc(-c3ccccc3)oc2OC(=O)c2ccccc2)cc1	FLuc modulator inconclusive, Rab9 prom act inconclusive, ELG1 genotoxic inconclusive, NPC1 prom act inconclusive, SMN2 splice enh 11µM
Cc1ccc2c(c1)C(=O)OC(C(=O)Nc1ncc(Cc3ccccc3)s1)C2 (configuration not stated)	none (no result: Rab9 prom act, ELG1 genotoxic, NPC1 prom act)
Cc1ccc(-c2csc(N=C(N)N)n2)cc1	FLuc modulator 15.1µM, Rab9 prom act inconclusive, NPC1 prom act inconclusive (no result: SMN2 splice enh)
Cc1nc2cc(NC(=O)NCCC3=CCCCC3)ccc2o1	FLuc modulator 12µM, Rab9 prom act 3.5µM, ELG1 genotoxic 15µM, NPC1 prom act 4µM (no result: SMN2 splice enh)
Oc1ccc(Cl)cc1/C=C/c1ccc2cccc(O)c2n1	FLuc modulator 21.3µM, ELG1 genotoxic inconclusive
COc1ccc(-n2nc([N+](=O)[O-])c(=NCCCN3CCCC3=O)n2O)cc1	Rab9 prom act 1.58µM, ELG1 genotoxic inconclusive, NPC1 prom act inconclusive
O=C(COC(=O)c1ccc(Cl)nc1)NCCc1ccc(Cl)cc1	none (no result: FLuc modulator, Rab9 prom act, NPC1 prom act, SMN2 splice enh)
C/C(=N\NC(=O)c1cccc(Cl)c1)c1cccc(NC(=O)c2ccco2)c1	FLuc modulator 19µM
COc1cccc(CNC(=O)CCC2CCCN(C(=O)CCc3c(C)noc3C)C2)c1 (configuration not stated)	none (no result: SMN2 splice enh)
Cc1ccc(N=Cc2c(C)[nH]n(-c3nc4ccccc4[nH]3)c2=O)cc1	FLuc modulator 6.7µM, Rab9 prom act inconclusive, NPC1 prom act inconclusive
CC(C)(O)C#Cc1ccc(C(=O)N2CCC(CCC(=O)NC3CC3)CC2)cc1	none (no result: SMN2 splice enh)
CN(C(=O)COc1ccc(Cl)cc1Br)C1CCCCC1	FLuc modulator inconclusive, NPC1 prom act inconclusive (no result: SMN2 splice enh)
C/C(=N/OC(=O)c1ccc(C)cc1)c1cccs1	FLuc modulator 0.0757µM
CC(=O)c1c(C)[nH]c(C(=O)Nc2ccc(C)cn2)c1C	FLuc modulator 0.426µM, Rab9 prom act 0.251µM, ELG1 genotoxic inconclusive, NPC1 prom act 0.708µM, SMN2 splice enh 0.794µM
OC1CCN(c2c3c(nc4cc(-c5ccc(F)cc5)nn24)CCC3)CC1	FLuc modulator inconclusive

High-throughput results as filed in PubChem.
